Data: the supplement of paper PMC10849652
Of roughly 7,900 targets only a part is listed; those with a hit were picked by preference. About 0.6% of all pairs of compound and target were hits. A number with no mark means an inactive call.

Key:
Assay in all cases: log2 fold change, soluble protein after heating vs DMSO (PISA); higher = thermal stabilisation; K562 cells, 10 uM, 30 min; active = over 0.2 and 3.5 SD of the protein, either way, in both replicates (recomputed)
erlotinib = compound: C#Cc1cccc(Nc2ncnc3cc(OCCOC)c(OCCOC)cc23)c1 [erlotinib]
How it was run: (§1)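 K562 cells at 2×10^6 cells/mL were treated with 10 μM compound for 30 min. Aliquots were heated for 3 min across 48°C-58°C, pooled, and extracted in PBS with 0.5% NP-40 at 4°C; soluble protein was the supernatant after 21,000xg for 90 min. Soluble protein was quantified by TMTpro 16plex LC-MS/MS with channel sums equalised, and reported as log2 fold change in thermal stability against DMSO controls, with values from duplicates.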

[1] = compound: C/C(=N\NC(=O)C1=CC(=CC=C1)S(=O)(=O)N2CCOCC2)/C3=C(C=CC(=C3)Cl)O
How it was run: as §1

[2] = compound: C1=CC(=C(C=C1Cl)C2=NC3=NC=CN=C3C(=N2)NC4=CC=NC=C4)F
How it was run: as §1

[3] = compound: C1=CC(=CC=C1C2=NC3=C(N2)C=C(C=C3)C(=O)N)OC4=CC=C(C=C4)Cl
How it was run: as §1

[4] = compound: C1=CC2=C(C=CC(=C2)/C=C\3/C(=O)NC(=NCC4=CC=CS4)S3)N=C1
How it was run: as §1

[5] = compound: C1=CC2=NC=CN=C2C=C1/C=C/3\C(=O)NC(=O)S3
How it was run: as §1

[6] = compound: C1=CC=C(C=C1)C2=NC(=C(N2)C3=CC=NC=C3)C4=CC(=C(C=C4)Cl)O
How it was run: as §1

[7] = compound: C1=CC=C2C(=C1)C3=NNC4=CC=CC(=C43)C2=O
How it was run: as §1

[8] = compound: C1CCN(C1)C(=O)NC2=CC=CC(=C2)NC3=NC=C(C(=N3)NCCC4=CN=CN4)Br
How it was run: as §1

[9] = compound: C1CN(CCC1(CC2=CC=C(C=C2)Cl)N)C3=NC=NC4=C3C=CN4
How it was run: as §1

UniProt Q92947, sequence (Q92947 whole entry, looked up): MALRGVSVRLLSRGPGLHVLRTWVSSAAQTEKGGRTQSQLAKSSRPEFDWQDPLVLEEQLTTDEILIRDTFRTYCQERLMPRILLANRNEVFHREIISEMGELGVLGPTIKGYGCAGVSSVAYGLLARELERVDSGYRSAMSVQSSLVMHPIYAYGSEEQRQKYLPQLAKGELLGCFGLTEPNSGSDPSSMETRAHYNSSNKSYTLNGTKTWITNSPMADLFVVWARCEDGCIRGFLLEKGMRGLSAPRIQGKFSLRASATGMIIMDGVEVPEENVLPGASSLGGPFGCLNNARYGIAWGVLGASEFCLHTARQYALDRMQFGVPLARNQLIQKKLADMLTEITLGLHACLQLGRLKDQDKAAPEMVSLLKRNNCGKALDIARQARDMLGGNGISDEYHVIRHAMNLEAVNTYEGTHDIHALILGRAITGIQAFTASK
UniProt P21333, sequence (P21333 whole entry, looked up): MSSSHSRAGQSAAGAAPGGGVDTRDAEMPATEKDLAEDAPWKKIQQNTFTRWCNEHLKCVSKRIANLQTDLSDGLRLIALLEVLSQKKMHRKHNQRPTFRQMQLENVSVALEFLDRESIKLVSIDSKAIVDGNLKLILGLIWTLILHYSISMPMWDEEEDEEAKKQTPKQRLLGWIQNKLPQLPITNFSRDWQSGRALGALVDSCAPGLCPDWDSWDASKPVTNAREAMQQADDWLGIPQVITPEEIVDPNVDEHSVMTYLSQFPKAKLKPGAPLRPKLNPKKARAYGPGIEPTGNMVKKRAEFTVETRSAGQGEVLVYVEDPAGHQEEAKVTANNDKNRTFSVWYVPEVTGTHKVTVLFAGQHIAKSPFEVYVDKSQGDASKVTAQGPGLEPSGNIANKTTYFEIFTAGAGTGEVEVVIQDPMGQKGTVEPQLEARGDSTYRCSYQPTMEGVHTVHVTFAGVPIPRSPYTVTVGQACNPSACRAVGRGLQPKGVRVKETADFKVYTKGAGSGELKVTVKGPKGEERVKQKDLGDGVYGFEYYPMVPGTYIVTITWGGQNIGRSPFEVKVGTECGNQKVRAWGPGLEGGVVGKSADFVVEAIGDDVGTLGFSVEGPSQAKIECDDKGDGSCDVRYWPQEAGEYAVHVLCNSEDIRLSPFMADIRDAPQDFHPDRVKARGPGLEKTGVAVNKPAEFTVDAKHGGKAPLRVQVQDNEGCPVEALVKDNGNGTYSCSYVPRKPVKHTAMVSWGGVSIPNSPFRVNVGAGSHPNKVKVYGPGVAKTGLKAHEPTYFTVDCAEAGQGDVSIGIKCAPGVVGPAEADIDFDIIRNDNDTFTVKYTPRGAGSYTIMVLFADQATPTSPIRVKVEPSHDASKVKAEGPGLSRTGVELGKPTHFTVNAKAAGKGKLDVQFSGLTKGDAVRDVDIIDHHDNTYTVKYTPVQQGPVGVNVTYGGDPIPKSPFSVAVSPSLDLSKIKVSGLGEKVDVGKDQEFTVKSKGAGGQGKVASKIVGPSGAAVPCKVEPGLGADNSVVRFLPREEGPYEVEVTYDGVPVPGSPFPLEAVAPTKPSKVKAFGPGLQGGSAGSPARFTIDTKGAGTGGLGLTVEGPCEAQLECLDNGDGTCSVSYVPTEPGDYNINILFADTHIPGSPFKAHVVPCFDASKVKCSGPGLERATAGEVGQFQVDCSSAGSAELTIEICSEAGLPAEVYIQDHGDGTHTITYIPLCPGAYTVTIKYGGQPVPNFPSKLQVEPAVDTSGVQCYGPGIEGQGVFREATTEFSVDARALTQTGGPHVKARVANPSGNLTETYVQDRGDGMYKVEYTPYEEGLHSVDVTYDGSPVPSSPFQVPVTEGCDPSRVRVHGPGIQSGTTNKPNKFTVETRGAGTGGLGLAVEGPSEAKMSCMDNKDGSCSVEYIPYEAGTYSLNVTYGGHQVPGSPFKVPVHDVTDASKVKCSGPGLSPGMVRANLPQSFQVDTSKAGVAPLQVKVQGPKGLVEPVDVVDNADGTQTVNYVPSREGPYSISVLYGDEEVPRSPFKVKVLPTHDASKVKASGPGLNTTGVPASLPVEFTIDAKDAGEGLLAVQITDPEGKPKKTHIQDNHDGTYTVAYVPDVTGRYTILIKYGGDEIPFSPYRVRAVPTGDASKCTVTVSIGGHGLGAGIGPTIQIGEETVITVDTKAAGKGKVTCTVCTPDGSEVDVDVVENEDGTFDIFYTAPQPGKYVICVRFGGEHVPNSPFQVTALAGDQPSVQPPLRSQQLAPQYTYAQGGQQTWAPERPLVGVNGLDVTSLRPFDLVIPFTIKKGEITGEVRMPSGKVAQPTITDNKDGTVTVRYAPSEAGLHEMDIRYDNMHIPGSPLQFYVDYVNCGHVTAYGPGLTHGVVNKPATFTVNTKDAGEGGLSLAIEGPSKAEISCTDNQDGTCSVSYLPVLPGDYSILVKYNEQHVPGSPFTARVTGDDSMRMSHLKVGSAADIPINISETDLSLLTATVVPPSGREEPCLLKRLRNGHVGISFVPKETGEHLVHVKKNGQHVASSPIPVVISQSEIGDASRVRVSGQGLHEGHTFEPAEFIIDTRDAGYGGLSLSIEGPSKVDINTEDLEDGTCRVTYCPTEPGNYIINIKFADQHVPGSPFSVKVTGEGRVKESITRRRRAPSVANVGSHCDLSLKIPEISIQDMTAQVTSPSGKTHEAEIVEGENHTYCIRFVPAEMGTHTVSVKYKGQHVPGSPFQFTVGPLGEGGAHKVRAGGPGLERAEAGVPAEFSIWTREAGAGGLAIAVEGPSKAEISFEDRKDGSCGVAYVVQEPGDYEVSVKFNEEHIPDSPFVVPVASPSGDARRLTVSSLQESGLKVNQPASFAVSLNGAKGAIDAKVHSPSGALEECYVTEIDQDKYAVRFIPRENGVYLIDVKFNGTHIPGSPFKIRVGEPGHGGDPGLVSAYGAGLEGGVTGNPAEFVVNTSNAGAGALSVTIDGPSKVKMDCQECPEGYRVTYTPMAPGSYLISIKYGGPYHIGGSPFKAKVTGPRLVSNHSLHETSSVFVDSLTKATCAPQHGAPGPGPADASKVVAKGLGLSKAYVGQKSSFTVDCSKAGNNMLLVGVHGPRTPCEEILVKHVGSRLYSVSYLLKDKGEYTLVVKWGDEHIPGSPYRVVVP
UniProt P22830, sequence (P22830 whole entry, looked up): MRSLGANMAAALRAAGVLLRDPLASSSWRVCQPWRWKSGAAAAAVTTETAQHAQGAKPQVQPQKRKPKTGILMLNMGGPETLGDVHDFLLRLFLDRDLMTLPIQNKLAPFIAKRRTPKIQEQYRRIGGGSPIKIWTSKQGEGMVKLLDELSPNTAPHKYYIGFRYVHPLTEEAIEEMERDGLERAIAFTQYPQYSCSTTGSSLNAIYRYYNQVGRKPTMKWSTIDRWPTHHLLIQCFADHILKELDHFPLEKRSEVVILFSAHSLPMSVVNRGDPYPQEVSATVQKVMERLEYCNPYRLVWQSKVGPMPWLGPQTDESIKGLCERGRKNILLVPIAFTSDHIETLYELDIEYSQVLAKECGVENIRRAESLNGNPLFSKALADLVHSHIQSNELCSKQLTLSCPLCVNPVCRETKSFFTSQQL
UniProt P08754, sequence (P08754 whole entry, looked up): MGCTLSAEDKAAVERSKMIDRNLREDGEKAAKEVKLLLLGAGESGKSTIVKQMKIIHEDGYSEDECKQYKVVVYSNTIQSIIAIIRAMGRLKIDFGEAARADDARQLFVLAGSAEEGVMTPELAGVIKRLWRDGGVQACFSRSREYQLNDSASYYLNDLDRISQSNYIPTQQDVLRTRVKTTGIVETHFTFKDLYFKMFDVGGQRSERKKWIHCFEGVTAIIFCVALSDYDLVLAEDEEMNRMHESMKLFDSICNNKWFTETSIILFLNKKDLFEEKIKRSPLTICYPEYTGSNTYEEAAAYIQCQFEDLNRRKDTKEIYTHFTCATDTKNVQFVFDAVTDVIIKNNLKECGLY
UniProt P30711, sequence (P30711 whole entry, looked up): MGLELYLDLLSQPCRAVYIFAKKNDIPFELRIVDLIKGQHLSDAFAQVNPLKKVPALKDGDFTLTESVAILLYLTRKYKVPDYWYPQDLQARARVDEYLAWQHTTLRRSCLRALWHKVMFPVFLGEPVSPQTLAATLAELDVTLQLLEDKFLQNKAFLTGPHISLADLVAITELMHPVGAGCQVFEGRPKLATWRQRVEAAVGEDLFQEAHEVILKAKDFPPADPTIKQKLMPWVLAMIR
UniProt P09211, sequence (P09211 whole entry, looked up): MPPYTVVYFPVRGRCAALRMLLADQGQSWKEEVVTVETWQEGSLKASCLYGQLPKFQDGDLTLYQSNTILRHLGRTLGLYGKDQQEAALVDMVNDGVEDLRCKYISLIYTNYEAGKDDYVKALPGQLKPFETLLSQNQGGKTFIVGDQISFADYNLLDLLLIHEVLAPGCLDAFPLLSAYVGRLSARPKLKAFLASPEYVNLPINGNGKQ
UniProt Q10471, sequence (Q10471 whole entry, looked up): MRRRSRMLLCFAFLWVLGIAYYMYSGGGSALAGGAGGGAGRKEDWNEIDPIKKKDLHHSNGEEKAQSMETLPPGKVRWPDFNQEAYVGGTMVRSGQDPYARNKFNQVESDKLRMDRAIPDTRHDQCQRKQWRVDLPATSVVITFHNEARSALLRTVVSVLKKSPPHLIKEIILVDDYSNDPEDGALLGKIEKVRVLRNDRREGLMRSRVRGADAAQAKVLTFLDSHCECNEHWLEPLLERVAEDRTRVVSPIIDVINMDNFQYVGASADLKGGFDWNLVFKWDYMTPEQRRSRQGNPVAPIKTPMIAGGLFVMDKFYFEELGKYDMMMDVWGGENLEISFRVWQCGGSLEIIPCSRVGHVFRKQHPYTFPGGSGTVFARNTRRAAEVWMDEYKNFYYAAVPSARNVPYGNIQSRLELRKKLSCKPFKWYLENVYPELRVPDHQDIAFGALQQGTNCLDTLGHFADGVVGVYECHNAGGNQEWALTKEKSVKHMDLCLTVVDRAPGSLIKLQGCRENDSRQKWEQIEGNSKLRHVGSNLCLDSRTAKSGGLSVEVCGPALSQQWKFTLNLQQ

Target	log2 fold change (erlotinib)	log2 fold change [1]	log2 fold change [2]	log2 fold change [3]	log2 fold change [4]	log2 fold change [5]	log2 fold change [6]	log2 fold change [7]	log2 fold change [8]	log2 fold change [9]
GNAI3 (UniProt P08754)	-0.078	-0.038	-0.01	0.205	0.021	0	0.036	-0.026	-0.047	0.026
GPAT4 (UniProt Q86UL3)	-0.017	-0.002	0.06	-0.021	-0.016	-0.016	-0.01	0.032	-0.087	0.07
HNRNPC isoform 2 (UniProt P07910)	0.093	-0.349	-0.682	0.204	0.025	0.188	-0.172	-0.164	0.087	-0.385
IFI30 (UniProt P13284)	0.061	0.018	-0.084	0.012	-0.089	0.026	0.067	0.009	-0.004	0.026
H1FX (UniProt Q92522)	-0.285	-0.189	-0.379	0.016	-0.12	-0.012	0.033	0	0.076	-0.101
FLNA (UniProt P21333)	0.022	0.072	-0.002	-0.032	-0.022	0.005	0.013	-0.017	-0.018	-0.133
GSTP1 (UniProt P09211)	0.021	0.038	0.013	-0.016	0.041	0.037	0.014	0.005	0.021	0.057
GTF2H3 (UniProt Q13889)	-0.002	0.041	-0.115	0.051	0.027	-0.017	0.014	0.012	-0.004	0.044
GSTT1 (UniProt P30711)	0.037	-0.007	0.275	0.033	0.114	0.037	-0.044	-0.031	0.003	-0.028
GCDH (UniProt Q92947)	0.016	-0.078	0.045	-0.273 (active)	0.081	-0.011	0.082	0.048	-0.011	0.039
FECH isoform 2 (UniProt P22830)	0.191	-0.179	0.349	0.206	0.162	0.048	0.429	0.135	0.172	0.046
HNRNPK isoform 2 (UniProt P61978)	0.042	0.019	-0.003	0	0.058	-0.008	-0.013	-0.024	0.011	0.02
GALNT2 (UniProt Q10471)	-0.052	0.043	0.021	0	0.009	0.022	0.028	0.046	0.009	0.042
GIGYF2 (UniProt Q6Y7W6)	0.062	0.081	-0.022	-0.03	0.05	0.014	0.009	0.025	-0.039	-0.025
GALNT4 (UniProt Q8N4A0)	0.077	0.062	0.075	0.026	0.086	0.044	-0.012	0.008	0.006	0.005
